Assay results published in PubChem BioAssay AID1159580 (chemical genetic matrix, 2015).
“And” between values parts separate entries of the source, which are not always exact repeats. Equal entries are not always repeated. About 2,000 (36%) of roughly 5,500 compounds were called active. Not shown: some 18% with an inconclusive outcome. No stated cut-off is given here; in the data, active means normalized growth mostly below about 0.91 (no sharp cut-off); inconclusive means no clear call, values can overlap the other calls; inactive means mostly above about 0.92. This is one part of the list.

Experiment: chemical genetic growth profiling, strain panel (AID 1159580);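 further: tested at 20 µM; growth read once vehicle control cultures reached saturation at 30 °C; 1 = growth at the plate median or of vehicle wells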
Settings: S. cerevisiae deletion strains, growth OD
[1] = locus YBR229C, strain ROT2, stronger effect = lower value
[2] = locus YDL101C, strain DUN1, stronger effect = lower value
[3] = locus YDL134C, strain PPH21, stronger effect = lower value
[4] = locus YDR150W, strain NUM1, stronger effect = lower value
[5] = locus YEL061C, strain CIN8, stronger effect = lower value
[6] = locus YGR078C, strain PAC10, stronger effect = lower value
[7] = locus YHR030C, strain SLT2, stronger effect = lower value
[8] = locus YJR043C, strain POL32, stronger effect = lower value
[9] = locus YLR039C, strain RIC1, stronger effect = lower value
[10] = locus YLR262C, strain YPT6, stronger effect = lower value

Measured: normalized growth

CS(=O)(=O)CCCCN=C=S
inactive: locus YBR171W, strain sec66, stronger effect = lower value 0.954 | [1] 0.96 | locus YDL005C, strain med2, stronger effect = lower value 1.01 | locus YDL185W, strain tfp1, stronger effect = lower value 0.948 | locus YDR137W, strain rgp1, stronger effect = lower value 0.918 | [4] 0.963 | locus YDR159W, strain sac3, stronger effect = lower value 0.898 | [5] 0.978 | locus YER111C, strain swi4, stronger effect = lower value 0.988 | locus YER155C, strain BEM2, stronger effect = lower value 1.01 | locus YER167W, strain BCK2, stronger effect = lower value 0.973 | locus YGL167C, strain pmr1, stronger effect = lower value 0.964 | locus YIL073C, strain SPO22, stronger effect = lower value 0.772 | locus YJL115W, strain asf1, stronger effect = lower value 0.941 | locus YJL134W, strain LCB3, stronger effect = lower value 0.981 | locus YJL168C, strain set2, stronger effect = lower value 0.954 | locus YKL068W, stronger effect = lower value 1.01 | locus YKL085W, strain MDH1 (second series), stronger effect = lower value 1 | locus YKL085W, strain MDH1, stronger effect = lower value 1 | [9] 0.758 | locus YLR102C, strain apc9, stronger effect = lower value 0.983 | [10] 0.797 | locus YLR342W, strain FKS1 (second series), stronger effect = lower value 0.813 | locus YLR357W, strain rsc2, stronger effect = lower value 0.98 | locus YMR078C, strain ctf18, stronger effect = lower value 0.965 | locus YMR125W, strain sto1, stronger effect = lower value 0.947 | locus YMR307W, strain GAS1, stronger effect = lower value 0.734 | locus YOL012C, strain htz1 0.428 | locus YOR061W, strain CKA2, stronger effect = lower value 0.936 | locus YOR080W, strain dia2, stronger effect = lower value 0.966 | locus YPR119W, strain clb2, stronger effect = lower value 1 | locus YPR141C, strain kar3, stronger effect = lower value 0.981
active: locus YAL021C, strain ccr4, stronger effect = lower value 0.889 | locus YAL030W, strain snc1, stronger effect = lower value 0.734 | locus YBL061C, strain skt5, stronger effect = lower value 0.746 | locus YBR009C, strain hhf1, stronger effect = lower value 0.495 | locus YBR021W, strain FUR4, stronger effect = lower value 0.847 | locus YBR023C, strain chs3, stronger effect = lower value 0.769 | locus YBR231C, strain swc5, stronger effect = lower value 0.504 | locus YBR279W, strain paf1, stronger effect = lower value 0.708 | locus YCL011C, strain gbp2, stronger effect = lower value 0.551 | locus YCL016C, strain dcc1, stronger effect = lower value 0.751 | locus YCL029C, strain bik1, stronger effect = lower value 0.822 | locus YCL061C, strain MRC1, stronger effect = lower value 0.834 | locus YCL069W, strain vba3, stronger effect = lower value 0.663 | locus YCR088W, strain abp1, stronger effect = lower value 0.84 | locus YDL035C, strain GPR1, stronger effect = lower value 0.791 | locus YDL040C, strain nat1, stronger effect = lower value 0.896 | locus YDL074C, strain BRE1, stronger effect = lower value 0.683 | [2] 0.853 | [3] 0.762 | locus YDL192W, strain arf1, stronger effect = lower value 0.688 | locus YDR001C, strain nth1, stronger effect = lower value 0.896 | locus YDR069C, strain doa4, stronger effect = lower value 0.829 | locus YDR101C, strain arx1, stronger effect = lower value 0.742 | locus YDR162C, strain NBP2, stronger effect = lower value 0.69 | locus YDR195W, strain ref2 1.2 [resistant] | locus YDR297W, strain sur2, stronger effect = lower value 0.737 | locus YDR318W, strain mcm21, stronger effect = lower value 0.816 | locus YDR334W, strain swr1, stronger effect = lower value 0.375 | locus YDR335W, strain msn5, stronger effect = lower value 0.802 | locus YDR388W, stronger effect = lower value 0.869 | locus YDR392W, strain spt3, stronger effect = lower value 0.474 | locus YDR502C, strain sam2, stronger effect = lower value 0.696 | locus YEL003W, strain gim4, stronger effect = lower value 0.217 | locus YEL037C, strain rad23, stronger effect = lower value 0.749 | locus YEL061C, strain CIN8 (second series), stronger effect = lower value 0.853 | locus YER015W, strain faa2, stronger effect = lower value 0.478 | locus YER016W, strain bim1, stronger effect = lower value 0.758 | locus YER110C, stronger effect = lower value 0.807 | locus YER155C, strain BEM2 (second series), stronger effect = lower value 0.439 | locus YFR010W, strain ubp6, stronger effect = lower value 0.62 | locus YGL078C, strain dbp3, stronger effect = lower value 0.92 | locus YGL086W, strain mad1, stronger effect = lower value 0.723 | locus YGL173C, strain kem1, stronger effect = lower value 0.692 | locus YGL227W, strain vid30, stronger effect = lower value 0.86 | locus YGL240W, strain doc1, stronger effect = lower value 0.545 | locus YGL248W, strain PDE1, stronger effect = lower value 0.724 | locus YGL253W, strain hxk2, stronger effect = lower value 0.428 | [6] 0.799 | locus YGR135W, strain pre9, stronger effect = lower value 0.815 | locus YGR252W, strain gcn5, stronger effect = lower value 0.634 | locus YHR013C, strain ard1, stronger effect = lower value 0.816 | locus YHR027C, strain rpn1, stronger effect = lower value 0.618 | locus YHR079C, strain IRE1 (second series), stronger effect = lower value 0.885 | locus YHR079C, strain IRE1, stronger effect = lower value 0.67 | locus YHR094C, strain hxt1, stronger effect = lower value 0.913 | locus YHR129C, strain ARP1, stronger effect = lower value 0.865 | locus YHR142W, strain chs7, stronger effect = lower value 0.536 | locus YHR200W, strain rpn10, stronger effect = lower value 0.905 | locus YIL066C, strain RNR3, stronger effect = lower value 0.807 | locus YIL125W, strain kgd1, stronger effect = lower value 0.901 | locus YIR030C, strain dcg1, stronger effect = lower value 0.77 | locus YJL092W, strain hpr5, stronger effect = lower value 0.782 | locus YJL095W, strain BCK1 (second series), stronger effect = lower value 0.791 | locus YJL095W, strain BCK1, stronger effect = lower value 0.606 and 0.709 | locus YJL129C, strain trk1, stronger effect = lower value 0.762 | locus YJL154C, strain vps35, stronger effect = lower value 0.839 | locus YJL164C, strain tpk1, stronger effect = lower value 0.607 | locus YJL166W, strain qcr8, stronger effect = lower value 0.493 | locus YJL187C, strain SWE1 (second series), stronger effect = lower value 0.798 | [8] 0.567 | locus YJR066W, strain TOR1, stronger effect = lower value 0.716 | locus YKL009W, strain mrt4, stronger effect = lower value 0.82 | locus YKL160W, strain elf1, stronger effect = lower value 0.7 | locus YKR001C, strain vps1, stronger effect = lower value 0.582 | locus YKR026C, strain gcn3, stronger effect = lower value 0.866 | locus YKR091W, strain srl3, stronger effect = lower value 0.877 | locus YLL001W, strain dnm1, stronger effect = lower value 0.596 | locus YLL026W, stronger effect = lower value 0.65 | locus YLL041C, strain sdh2, stronger effect = lower value 0.801 | locus YLR027C, strain aat2, stronger effect = lower value 0.569 | locus YLR058C, strain SHM2, stronger effect = lower value 0.801 | locus YLR113W, strain HOG1, stronger effect = lower value 0.819 | locus YLR221C, strain rsa3, stronger effect = lower value 0.483 | locus YLR258W, strain gsy2, stronger effect = lower value 0.735 | locus YLR262C, strain YPT6 (second series), stronger effect = lower value 0.826 | locus YLR268W, strain sec22, stronger effect = lower value 0.669 | locus YLR320W, strain mms22, stronger effect = lower value 0.502 | locus YLR330W, strain CHS5, stronger effect = lower value 0.822 | locus YLR342W, strain FKS1, stronger effect = lower value 0.889 | locus YLR370C, strain arc18, stronger effect = lower value 0.766 | locus YLR371W, strain rom2, stronger effect = lower value 0.595 | locus YLR384C, strain iki3, stronger effect = lower value 0.658 | locus YLR418C, strain cdc73, stronger effect = lower value 0.645 | locus YML016C, strain PPZ1, stronger effect = lower value 0.842 | locus YML032C, strain rad52, stronger effect = lower value 0.801 | locus YML120C, strain ndi1, stronger effect = lower value 0.666 | locus YML124C, strain tub3, stronger effect = lower value 0.901 | locus YMR058W, strain fet3, stronger effect = lower value 0.559 | locus YMR129W, stronger effect = lower value 0.798 | locus YMR205C, strain PFK2, stronger effect = lower value 0.732 | locus YMR223W, strain ubp8, stronger effect = lower value 0.735 | locus YMR231W, strain pep5, stronger effect = lower value 0.522 | locus YNL067W, strain RPL9B, stronger effect = lower value 0.779 | locus YNL071W, strain lat1, stronger effect = lower value 0.538 | locus YNL183C, strain NPR1, stronger effect = lower value 0.623 | locus YNL209W, strain ssb2, stronger effect = lower value 0.628 | locus YNL233W, strain BNI4, stronger effect = lower value 0.767 | locus YNL248C, strain rpa49, stronger effect = lower value 0.493 | locus YNL250W, strain rad50, stronger effect = lower value 0.884 | locus YNL271C, strain bni1, stronger effect = lower value 0.887 | locus YNL298W, strain CLA4, stronger effect = lower value 0.906 | locus YNL307C, strain MCK1, stronger effect = lower value 0.575 | locus YNL322C, strain KRE1 (second series), stronger effect = lower value 0.711 | locus YNR049C, strain mso1, stronger effect = lower value 0.908 | locus YNR052C, strain pop2, stronger effect = lower value 0.821 | locus YOL147C, strain pex11, stronger effect = lower value 0.827 | locus YOR001W, strain rrp6, stronger effect = lower value 0.643 | locus YOR069W, strain VPS5, stronger effect = lower value 0.891 | locus YOR070C, strain gyp1, stronger effect = lower value 0.645 | locus YOR083W, strain WHI5, stronger effect = lower value 0.554 | locus YOR106W, strain vam3, stronger effect = lower value 0.359 | locus YOR136W, strain idh2, stronger effect = lower value 0.865 | locus YOR144C, strain elg1, stronger effect = lower value 0.932 | locus YOR184W, strain ser1, stronger effect = lower value 0.679 | locus YOR231W, strain MKK1, stronger effect = lower value 0.684 | locus YOR265W, strain rbl2, stronger effect = lower value 0.756 | locus YOR270C, strain vph1, stronger effect = lower value 0.352 | locus YOR290C, strain snf2, stronger effect = lower value 0.685 | locus YOR316C, strain cot1, stronger effect = lower value 0.921 | locus YPL051W, strain arl3, stronger effect = lower value 0.583 | locus YPL078C, strain atp4, stronger effect = lower value 0.562 | locus YPL106C, strain sse1, stronger effect = lower value 0.808 | locus YPL240C, strain hsp82, stronger effect = lower value 0.752 | locus YPL256C, strain CLN2, stronger effect = lower value 0.822 | locus YPR163C, strain tif3, stronger effect = lower value 0.854 | locus YPR167C, strain met16, stronger effect = lower value 0.904 | strain wtn01, stronger effect = lower value 0.652
0.969 (inactive) and 0.726 (active): [7]

CC1C(c2ccccc2)OCCN1CN1C(=O)c2ccccc2C1=O (stereo unspecified)
inactive: locus YAL013W, strain DEP1, stronger effect = lower value 1.02 | [1] 0.985 | [2] 1.01 | [3] 1.01 | [4] 0.99 | [5] 0.98 | [6] 1.01 | [7] 1.02 | locus YHR087W, strain rtc3, stronger effect = lower value 0.993 | [8] 1.01 | locus YJR075W, strain HOC1, stronger effect = lower value 0.98 | locus YKL190W, strain CNB1, stronger effect = lower value 0.987 | [9] 1.05 | locus YLR058C, strain SHM2 (second series), stronger effect = lower value 1 | locus YLR085C, strain ARP6, stronger effect = lower value 0.969 | [10] 1.07 | locus YML094W, strain GIM5, stronger effect = lower value 0.975 | locus YMR219W, strain ESC1, stronger effect = lower value 0.996 | locus YMR263W, strain SAP30, stronger effect = lower value 0.991 | locus YNL153C, strain GIM3, stronger effect = lower value 0.992 | locus YNL298W, strain CLA4 (second series), stronger effect = lower value 1 | locus YNL322C, strain KRE1, stronger effect = lower value 0.993 | locus YNR030W, strain Alg12, stronger effect = lower value 1.01 | locus YPL055C, strain LGE1, stronger effect = lower value 0.991 | locus YPL241C, strain CIN2, stronger effect = lower value 0.98 | locus YPR135W, strain CTF4, stronger effect = lower value 1.06
